Laboratory results as given in PubChem BioAssay (NCATS).
Results filed as inconclusive are left out. Calls of active or inactive are those of the source. Calls come from the whole dose curve; as a rule, active = well fitted curve in the direction sought with a large enough effect; inconclusive = small, poorly fitted or top-dose-only effect, or another doubt; inactive = no such curve, though single readings can be large; an effect the other way counts as inactive or inconclusive.

Tests used:
[1] = molecular target: Glutathione peroxidase 1 (Homo sapiens) (UniProt P07203); experiment: Primary qHTS Assay for Inhibitors of Recombinant Selenoprotein Glutathione Peroxidase 1 (GPX1) (AID 1845191); note: nearly all actives have a fitted effect of over 65% in size; for activity, negative = inhibition: % is set by controls: 0 for no effect and ±100 for the full control effect
Sequence of Glutathione peroxidase 1 (Homo sapiens) (P07203 whole entry, looked up): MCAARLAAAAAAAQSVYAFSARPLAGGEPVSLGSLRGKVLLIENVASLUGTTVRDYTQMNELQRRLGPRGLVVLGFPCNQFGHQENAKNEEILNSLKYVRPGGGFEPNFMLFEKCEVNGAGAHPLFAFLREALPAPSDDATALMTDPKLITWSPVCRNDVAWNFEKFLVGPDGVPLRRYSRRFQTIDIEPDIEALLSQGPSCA
Procedure, shortened: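 GR-coupled assay: compounds preincubated 30 min at room temperature with GPX1, then reaction started with CHP; final 10 nM GPX1, 1 mM GSH, 0.5 mM CHP, 0.5 mM NADPH, 100 nM GR, 0.01% BSA, pH 7.5 Tris buffer. NADPH fluorescence (340/450 nm) read at 0 and 15 min.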

[2] = molecular target: Phospholipid hydroperoxide glutathione peroxidase GPX4 (Homo sapiens) (UniProt P36969); experiment: Primary qHTS Assay for Inhibitors of Recombinant Selenoprotein Glutathione Peroxidase 4 (GPX4) (AID 1845192); note: nearly all actives have a fitted effect of over 65% in size; for activity change, negative = inhibition: series mostly up to about 50 µM; % is set by controls: 0 for no effect and ±100 for the full control effect
Sequence of Phospholipid hydroperoxide glutathione peroxidase GPX4 (Homo sapiens) (P36969 whole entry, looked up): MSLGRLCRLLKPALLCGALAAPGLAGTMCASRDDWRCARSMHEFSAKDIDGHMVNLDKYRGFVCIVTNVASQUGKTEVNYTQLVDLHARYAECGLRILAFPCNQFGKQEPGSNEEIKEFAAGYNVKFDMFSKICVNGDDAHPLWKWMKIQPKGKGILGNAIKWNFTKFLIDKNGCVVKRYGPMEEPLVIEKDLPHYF
Procedure, shortened: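 GR-coupled assay: recombinant GPX4 preincubated 30 min with compound at room temperature; final 200 nM GPX4, 1 mM GSH, 0.5 mM cumene hydroperoxide, 0.5 mM NADPH, 100 nM GR, 0.01% BSA, pH 7.5 Tris. NADPH fluorescence (340/450 nm) read at 0 and 15 min.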

[3] = molecular target: Luciferin 4-monooxygenase (Photinus pyralis) (UniProt P08659); experiment: Primary firefly luciferase (FLuc) qHTS assay for identification of artifact compounds. (AID 1845220); note: nearly all actives have a fitted effect of over 60% in size;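 for activity change, negative = inhibition: series mostly up to about 54 µM; plate controls were DMSO vehicle for no effect and no enzyme for full effect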
Procedure, shortened: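 D-luciferin and ATP (10 uM each, final) in Tris acetate buffer pH 7.6 were incubated with compounds for 15 min at room temperature. The reaction was started with 10 nM Photinus pyralis luciferase and luminescence read after 5 min. Percent inhibition was fitted to a 4-parameter Hill equation.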

[4] = Primary fluorescence-based thiol-reactive (MSTI) qHTS assay for identification of artifact compounds. (AID 1845221); note: nearly all actives have a fitted effect of over 65% in size; note: potency is the fitted concentration of half-maximal effect;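 for activity change, negative = thiol reactive: series mostly up to about 54 µM; thiol-reactive compounds lower the probe fluorescence signal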
Procedure, shortened: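 Curve-fitted percent inhibition (4-parameter Hill) derived from fluorescence, Ex 525/Em 598 nm, scaled with Acetyl-MSTI and MSTI; 1 h incubation at room temperature.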

[5] = tested on: Nanoluciferase (engineered Oplophorus gracilirostris luciferase); experiment: Primary Nanoluciferase (NLuc) qHTS assay for identification of artifact compounds. (AID 1845222);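 note: series mostly up to about 54 µM; 0% = DMSO and -100% = no enzyme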
Procedure, shortened: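 Diluted conditioned medium from NLuc-expressing S16 cells treated with compounds for 15 min at room temperature, then Nano-Glo substrate added; luminescence read after 5 min. Percent inhibition versus no-enzyme and DMSO controls fitted to 4-parameter Hill equation.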

CC1(C)CC[C@]2(C(=O)O)CC[C@]3(C)C(=CCC4[C@@]5(C)CC[C@H](O[C@@H]6O[C@H](C(=O)O)[C@@H](O[C@@H]7OC[C@@H](O)[C@H](O)[C@H]7O)[C@H](O)[C@H]6O)C(C)(C)C5CC[C@]43C)C2C1O (stereo not given in full)
inactive: Potency [1] | Potency [2] | Potency [3] | Potency [4] | Potency [5]

CC[C@@H](O)C[C@@H]1C(C)=C[C@@H]2CCCC[C@@H]2[C@@]1(C)C(=O)O
inactive: Potency [1] | Potency [2] | Potency [3] | Potency [4] | Potency [5]

O=C1CCC(=O)N(O)CCCCCNC(=O)CCC(=O)N(O)CCOCCNC(=O)CCC(=O)N(O)CCCCCN1
inactive: Potency [1] | Potency [2] | Potency [3] | Potency [4] | Potency [5]

Cc1nc2ccc(Oc3ccc(F)cc3)cc2c(=O)n1C[C@H]1CCCN(C(C)C)C1
inactive: Potency [1] | Potency [2] | Potency [3] | Potency [4] | Potency [5]

CC1(C)CC[C@@]2(C(=O)O[C@@H]3O[C@H](CO)[C@@H](O)[C@H](O)[C@H]3O)C(C1)C1=CCC3[C@@]4(C)CC[C@@H](O[C@@H]5O[C@H](C(=O)O)[C@@H](O[C@@H]6OC[C@@H](O)[C@H](O)[C@H]6O)[C@H](O[C@@H]6OC[C@](O)(CO)[C@H]6O)[C@H]5O)C(C)(C)C4CC[C@@]3(C)[C@]1(C)C[C@H]2O (stereo not given in full)
inactive: Potency [1] | Potency [2] | outcome [3] inactive [at 11.6 µM] | activity change, negative = thiol reactive [4] 54.8% [at 11.5 µM] | activity, negative = inhibition [5] 1.29% [at 11.6 µM]

O=C(CC1C(=O)Nc2ccccc21)OC[C@H]1O[C@@H](OCCc2ccc(O)cc2)[C@H](O)[C@@H](O)[C@@H]1O (stereo not given in full)
active: Potency [4] 9.22 µM
inactive: Potency [1] | Potency [2] | Potency [3] | Potency [5]

C[C@H]1C(=O)N2c3ccccc3[C@@]3(O)C[C@@H]4C(=O)N[C@](C)(c5nc6ccccc6c(=O)n54)N1[C@@H]23
inactive: Potency [1] | Potency [2] | Potency [3] | Potency [4] | Potency [5]

CC(=O)N1CCN(Cc2ccc([C@H](C)Nc3nccc(N4C(=O)OC[C@@H]4C(C)C)n3)cc2)CC1
inactive: Potency [1] | Potency [2] | Potency [3] | Potency [4] | Potency [5]

COCCOc1cnc2ccn([C@H](C)c3nnc4c(F)cc(-c5cnn(C)c5)cn34)c(=O)c2c1
inactive: Potency [1] | Potency [2] | Potency [3] | Potency [4] | Potency [5]

C[C@@H]1O[C@@H](O[C@H]2[C@H](O[C@H]3CC[C@@]4(C)C(CC[C@]5(C)C4CC=C4[C@@H]6CC(C)(C)CC[C@]6(C(=O)O[C@@H]6OC[C@H](O)[C@H](O)[C@H]6O[C@@H]6O[C@@H](C)[C@H](O[C@@H]7O[C@H](CO)[C@@H](O)[C@H](O)[C@H]7O)[C@H](O)[C@H]6O)[C@H](O)C[C@]45C)C3(C)C)O[C@H](CO)[C@@H](O[C@@H]3OC[C@@H](O)[C@H](O)[C@H]3O)[C@@H]2O)[C@H](O)[C@H](O)[C@H]1O (stereo not given in full)
inactive: activity, negative = inhibition [1] -13.9% [at 9.52 µM] | outcome [2] inactive [at 9.73 µM] | activity change, negative = inhibition [3] -1.49% [at 11.6 µM] | activity change, negative = thiol reactive [4] 113% [at 11.5 µM] | activity, negative = inhibition [5] 3.16% [at 11.6 µM]

CC1(C)CC[C@]2(C(=O)O[C@@H]3O[C@H](CO[C@@H]4O[C@H](CO)[C@@H](O)[C@H](O)[C@H]4O[C@@H]4O[C@H](CO)[C@H](O)[C@H](O)[C@H]4O)[C@@H](O)[C@H](O[C@@H]4O[C@H](CO)[C@@H](O)[C@H](O)[C@H]4O)[C@H]3O)CC[C@]3(C)C(=CCC4[C@@]5(C)CC[C@H](O[C@@H]6OC[C@@H](O)[C@H](O)[C@H]6O)[C@@](C)(C(=O)O)C5CC[C@]43C)[C@@H]2C1 (stereo not given in full)
inactive: outcome [1] inactive [at 9.52 µM] | outcome [2] inactive [at 9.73 µM] | activity change, negative = inhibition [3] 3.08% [at 11.6 µM] | activity change, negative = thiol reactive [4] 79.6% [at 11.5 µM] | activity, negative = inhibition [5] 0.986% [at 11.6 µM]

CC(=O)OC1C(O)CC2(C)C(CCC(C)C23Cc2c(O)cc(CO)c(C=O)c2O3)C1(C)C (stereo not given)
inactive: Potency [1] | Potency [2] | Potency [3] | Potency [4] | Potency [5]

C=CC1C(OC2OC(CO)C(O)C(O)C2O)OC=C(C(=O)OC)C1CC1CC(=O)CC(CCc2ccc(O)cc2)O1 (stereo not given)
inactive: Potency [1] | Potency [2] | Potency [3] | Potency [4] | Potency [5]

C=CC(=O)N1CCN(C(=O)CNc2cc(I)c(Cl)cc2O)CC1
active: Potency [4] 8.44 µM
inactive: Potency [1] | Potency [2] | Potency [3] | Potency [5]

C=C1C[C@]23C[C@H]1CC[C@H]2[C@]1(C)CCC[C@@](C)(C(=O)O)[C@H]1[C@@H]3C(=O)O
inactive: Potency [1] | Potency [2] | Potency [3] | Potency [4] | Potency [5]

CN(C)c1ccc2c(c1)OC(N)=C(C#N)C2c1cccc(C(F)(F)F)c1 (stereo not given)
inactive: Potency [1] | Potency [2] | Potency [3] | Potency [5]
active: Potency [4] 2.12 µM

Nc1nc2c(ncn2[C@@H]2O[C@@H]3COP(=O)(O)O[C@H]3[C@H]2O)c(=O)[nH]1
inactive: Potency [1] | Potency [2] | Potency [3] | Potency [4] | Potency [5]

CCC[C@@H]1O[C@@H]2C[C@H]3[C@@H]4CCC5=CC(=O)C=C[C@]5(C)[C@H]4[C@@H](O)C[C@]3(C)[C@]2(C(=O)CO)O1
inactive: Potency [1] | Potency [2] | Potency [3] | Potency [4] | Potency [5]

C[C@@H](O)[C@H](NC(=O)c1ccc(C#Cc2ccc(CN3CCOCC3)cc2)cc1)C(=O)NO
inactive: Potency [1] | Potency [2] | Potency [3] | Potency [4] | Potency [5]

COc1cc(C)c(C(=O)O[C@H]2[C@@H](OC(C)=O)[C@H](n3ccc(=O)[nH]c3=O)O[C@@H]2CO)c(OC)c1
inactive: Potency [1] | Potency [2] | Potency [3] | Potency [4] | Potency [5]

C=C1CCC2C(C)(C)C(O)CCC2(C)C1CCC(C)CCO (stereo not given)
active: Potency [4] 16.5 µM
inactive: Potency [1] | Potency [2] | Potency [3] | Potency [5]

CC1CCC23COC(=O)C2=CC(O)CC3C1(C)CCC1=CC(O)OC1=O (stereo not given)
inactive: Potency [1] | Potency [2] | Potency [3] | Potency [5]
active: Potency [4] 3.29 µM

CC(=O)OC1C(OC(=O)c2ccccc2)C2C(C)(C)CC(=O)CC2(C)C23CCC(C)(C2)C(O)CC13 (stereo not given)
inactive: Potency [1] | Potency [2] | Potency [3] | Potency [4] | Potency [5]
